High-throughput results from PubChem.
The list is not random: actives were taken first. Their share in the collection is about 1.7%.
H9c2 protect – cardioprotection against H2O2-induced cell death, primary screen, uHTS, H9c2 cells, ATPLite luminescence | H9c2 cardiomyocytes, H2O2 injury protection, 2 h | protection from H2O2 cell death, % at 20 µM | 0.63% of 360,000 active;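 active means compounds giving at least 50% protection of heart cells from peroxide-induced death in the single-dose screen, raw or plate-pattern-corrected value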;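 further: 0% = DMSO wells with peroxide and 100% = DMSO wells without peroxide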
ARNT TACC3 PPI – disruptors of ARNT/TACC3 protein interaction, primary screen, biochemical, AlphaScreen, single concentration; Transforming acidic coiled-coil-containing protein 3 (Homo sapiens), Q9Y6A5; AlphaScreen His-ARNT PAS-B/GST-TACC3 binding, luminescence; TACC3 fragment carries E629A point mutation; inhibition, % at 9.99 µM; 0.66% of 390,000 active; AID 623870, 2012;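 active means mean inhibition of replicates at least 50% and at least half of replicates each reaching 50%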;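 further: 0% = complete ARNT plus TACC3 wells and 100% = ARNT alone without TACC3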
Vif imaging – HIV Vif self-association inhibitors, primary screen, imaging, HEK293T, single point. 0.35% of 340,000 active. inhibition, % at 7.49 µM. HEK293T cells, Vif self-association by quenched fluorescence, 24 h. AID 602346, 2012; in the data active means inhibition above about 50%, passing the limit was not always enough
Glyco luc inh – increase of ERlucT glycosylation luciferase signal, primary screen, N-linked glycosylation inhibitor project, D54 ERlucT cells, luminescence, set 2; reporter increase, % at 12.5 µM; AID 588692, 2011; D54 ERlucT glycosylation luciferase reporter, 24 h; percent of 100 nM tunicamycin response; 0.23% of 360,000 active;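 active means mean luciferase reporter signal, scaled so untreated is 0 and the glycosylation-blocking control 100, at or above a set limit in every replicate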;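 further: luciferase carries N-glycosylation sites so blocking glycosylation raises the light; 0% = median of neutral control wells and 100% = median of 100 nM tunicamycin wells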
aDG glyco act – activators of alpha-DG glycosylation, primary screen, uHTS, Pro5-aDG cells, AlphaScreen; activation, % at 10 µM; 0.22% of 360,000 active; alpha-DG glycosylation AlphaScreen (IIH6); 0% Pro5, 100% B10-LARGE cell signal;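 active means activation of at least 8% versus controls, or a plate z-score of at least 8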;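 further: Pro5 are CHO cells carrying HIG-tagged alpha-DG that lacks glycosylation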
Numbers without * were called inactive; · = not tested or not shown.

SMILES	H9c2 protect	ARNT TACC3 PPI	Vif imaging	Glyco luc inh	aDG glyco act
CC(C)(C)OC(=O)C[C@@H]1C/C=C\C[C@@H](CC(=O)N(CCO)Cc2ccccc2)C(=O)NC[C@H](c2ccccc2)OC1=O	92*	1	22	-1	1
COc1ccc(CN(C)C[C@H]2OCCCC[C@@H](C)Oc3ccc(NC(=O)Nc4ccc5c(c4)OCO5)cc3C(=O)N([C@H](C)CO)C[C@@H]2C)cc1	·	11	·	·	·
C=CCc1cccc(/C=N/NC(=O)CCC(=O)Nc2ccc(F)cc2)c1O	57*	4	7	-3	1
COC(=O)C(CCCCN1C(=O)C2C3C=CC(C3)C2C1=O)N1C(=O)C2C3C=CC(C3)C2C1=O (configuration not stated)	-3	-7	-1	1	0
Cc1ccc(-n2nc3c(N4CCC(C(=O)NCCc5ccccc5C)CC4)nnc(C)c3c2C)cc1	-17	-1	54*	-17	1
O=c1[nH]c(SCc2nc3c(cnn3-c3ccccc3)c(=O)[nH]2)nc2ccccc12	53*	-11	-10	-3	0
COc1cccc(-c2nn3c(-c4ccccn4)nnc3s2)c1	57*	24	1	-5	0
COc1cc(NC(=O)c2ccco2)c(OC)cc1NC(=O)c1cc(OC)c(OC)c(OC)c1	74*	0	-2	3	0
O=C(/C=C/c1ccco1)N1CCC(Cc2ccccc2)CC1	-2	5	65*	2	0
CCOc1cccc(-c2c(C(=O)N/N=C(\C)c3ccncc3)nnn2-c2nonc2N)c1	10	-7	18	6	1
CCNC(=O)c1cc2c(=O)n3cccc(C)c3nc2n(CCc2ccccc2)c1=N	29	32	·	46*	1
COc1ccc(C(CC(=O)N2CCN(c3ccccc3)CC2)c2c(OC)cc(OC)c3ccc(=O)oc23)cc1 (configuration not stated)	51*	-1	-2	-2	0
Cc1ccc(NC(=O)CCC(=O)N/N=C/c2ccccc2O)cc1	52*	-7	3	-1	0
CCOC(=O)c1ccc(NC(=O)CSc2ccc(-c3ccccn3)nn2)cc1	48	22	-8	-9	1
c1ccc(-c2nc(NCCCN3CCOCC3)c3ccccc3n2)cc1	12	6	14	0	0
Cc1cc(NC(=O)NC2(C(F)(F)F)Oc3ccc(Cl)cc3O2)no1 (configuration not stated)	31	15	105*	-10	0
CC1(C)CC2CC(C)(CN2C(=O)COC(=O)Cn2[nH]c(=O)c3ccccc3c2=O)C1 (configuration not stated)	52*	-3	-3	-1	0
COc1ccc(-c2nn3c(-c4ccccn4)nnc3s2)cc1OC	39	·	4	1	0
COc1cc2c(c(OC)c1OC)-c1ccc(OC)c(=O)cc1C(NC(C)=O)CC2 (configuration not stated)	1	-6	-6	16	1
CN(CC(=O)O/N=C(\N)c1ccc([N+](=O)[O-])cc1)S(=O)(=O)c1ccc2ccccc2c1	-9	2	59*	5	0
Nc1nonc1-n1nnc(C(=O)N/N=C/c2ccc(OCc3ccccc3)cc2)c1CNc1ccccc1	10	-5	-1	2	0
CC(=O)N1CCCCN2[C@H](CO)[C@@H](c3ccc(-c4cccc(C(=O)N(C)C)c4)cc3)[C@H]2C1	·	-6	·	·	·
O=C(O)C1Cc2[nH]cnc2C(c2ccccc2O)N1 (configuration not stated)	7	82*	3	-1	0
COc1ccc(/C=N/n2c(-c3ccc(C)cc3)n[nH]c2=S)cc1OC	1	0	99*	3	0
CCC(=O)Nc1ccc2c(c1)C(=O)N(C)C[C@H](OC)[C@H](C)CN(CC1CCCCC1)[C@@H](C)CO2	·	-6	·	·	·
CSc1ccc(/C=N/NC(=O)CNc2cccc3ccccc23)cc1	-7	·	4	3	0
O=C(NN=Cc1c(O)ccc2ccccc12)c1ccc2c(c1)OCO2	8	-1	-20	-7	1
COc1ccccc1C(=O)Nc1ccc2c(c1)OC[C@@H](C)N(C(C)=O)C[C@@H](C)[C@H](OC)CN(C)C2=O	·	3	·	·	·
